Bioassay records from PubChem BioAssay.
SARS PLP yeast: inhibitors of SARS-CoV papain-like protease in yeast. S. cerevisiae expressing SARS-CoV PLpro, growth rescue. Potency, µM (top dose mostly 32.9 µM), without a hit: top-dose activity, positive = growth rescue, usual class: activators. hit rate 0.19% among 330,000. AID 485353; calls by dose curve; further: potency means the concentration at half of the fitted maximal effect; 0% is about no effect; nearly all actives have a fitted effect of over 55% in size
Marburg entry inh: inhibitors of Marburg virus binding or cell entry; Marburg virus pseudotyped entry inhibition, cell reporter; Potency, µM (top dose mostly 37.8 µM), inactives show at the top dose activity change, negative = inhibition, usual class: inhibitors; hit rate 1.8% among 300,000; AID 540276; calls by dose curve; tested in HEK293 cells; further: potency means the concentration at half of the fitted maximal effect; on the % scale 0 is the no-effect control and ±100 the full control effect
HCV inh: inhibitors of hepatitis C virus infection; Huh7.5.1 HCVcc-Cre infection, luciferase reporter, 44 h; Potency, µM (highest dose often 41.8 µM), inactives show at the top dose activity change, negative = inhibition, usual class: inhibitors; hit rate 3.4% among 340,000; active means well fitted inhibition curve with a large enough effect; inconclusive means small, poorly fitted or top-dose-only effect, or another doubt; inactive means no such curve, though single readings can be large or run the other way; further: potency means the concentration at half of the fitted maximal effect; on the % scale 0 is the no-effect control and ±100 the full control effect
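Infectious HCV cell culture screen: compound-treated cells (1,000/well, pre-plated 4 h) are infected with HCVcc-Cre at roughly 0.5 moi and grown 44 h. Infection is quantified by luciferase signal after 15 min substrate incubation at room temperature.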
HCMV inh: blocks human cytomegalovirus replication. hit rate 4.5% among 410,000. activity change, negative = inhibition, % at 57.5 µM. HFF cells, HCMV-luciferase reporter, 72 h; hits give low values. AID 1259415; in the data active means activity change below about -60%; inconclusive means no clear call, values can overlap the other calls; inactive means above about -39%; further: on the % scale 0 is the no-effect control and ±100 the full control effect
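HFF cells seeded 16 h at 37C, treated with compounds, infected with luciferase-reporter HCMV at MOI 1 PFU/cell; luciferase read at 72 h post infection, normalized to buffer-only and Salinomycin controls.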
FMDV antiviral: foot and mouth disease virus antiviral activity; FMDV antiviral cell-based qHTS; Potency, µM (series often up to 57.9 µM), without a hit: at the top dose activity change, negative = inhibition, actives largely listed as inhibitors; hit rate 1.2% among 410,000; AID 1159524; calls by dose curve; tested in HEK293T cells; further: read-out not given here; potency means the concentration at half of the fitted maximal effect; on the % scale 0 is the no-effect control and ±100 the full control effect; nearly all actives have a fitted effect of over 45% in size
Lassa entry inh: blocks Lassa virus binding to or entry into cells | Lassa virus pseudotype entry inhibition, cell reporter | hit rate 1.2% among 300,000 | Potency, µM (titrated, usually from 37.9 µM), inactives show top-dose activity change, negative = inhibition, most hits filed as inhibitors; calls by dose curve; tested in HEK293 cells; further: potency means the concentration at half of the fitted maximal effect; on the % scale 0 is the no-effect control and ±100 the full control effect; nearly all actives have a fitted effect of over 50% in size
* = called active by the depositor; ? = inconclusive; . = no result shown; ! = repeats disagree; [ ] = remark or other dose. The list is not random: actives were taken first. Their share in the collection is about 8%.

SMILES	SARS PLP yeast	Marburg entry inh	HCV inh	HCMV inh	FMDV antiviral	Lassa entry inh
COc1ccc(OC)c(S(=O)(=O)N2CCC(c3ccncc3)CC2)c1	.	.	.	-7	0%	9%[46.1 µM]
Cc1cccc(C(=O)N2CCC(=O)N(C(COCc3ccc(Cl)cc3)Cc3ccccc3)CC2)c1 (centres undefined)	-19%	-4%	?	-20	?	10µM*
Cc1ccccc1-n1ncc2c(SCC(=O)NC3CCCC3)ncnc21	3%	?	4µM*	-72*	?	.
c1ccc(-c2nnc(NC3=NCCC3)o2)cc1	-2%	?	27%	23	-35%	7.1µM*
COc1ccc(S(=O)(=O)NCCc2sc3nc(-c4ccc(C)cc4)nn3c2C)cc1C	.	.	.	-94*	4%	-34%[46.1 µM]
N#CCSc1nc2c(cc1C#N)CCCCCC2	-19%	-9%	?	-68*	-17%	?
Cc1cc(N2CCOCC2)c2c(N)c(Br)cc(C)c2n1	-1%	-30%[46.1 µM]	?	-82*	?	3%
CCc1cc(C(=O)N2CCCC(C(=O)c3cccc(OC(C)C)c3)C2)n(C)n1 (centres undefined)	-1%	0%[46.1 µM]	-16%	-33	-27%	-1%[46.1 µM]
C=CCN1C(=O)C2(CC(C)=C[C@@H](C)O2)c2c(Br)cccc21 (some centres undefined)	.	26%[14.2 µM]	.	.	.	.
CN(C)S(=O)(=O)c1ccc(Cl)c(NC(=O)CN2CCCCCC2)c1	0%	-13%[46.1 µM]	-17%	?	-17%	-8%
CCc1nn(CC(=O)N2CCN(Cc3ccc4c(c3)OCO4)CC2)c(=O)c2cc3occc3n12	-11%	?	?	-61*	?	-15%
COc1ccc(C(c2c(NC(=O)c3ccccc3)sc(C)c2C)N2CCN(CCO)CC2)cc1 (centres undefined)	10%	?	-8%	-10	-19%	?
COc1ccc(-c2cc(C(=O)NNC(=O)c3csc(N4CCOCC4)n3)c3ccccc3n2)cc1	-1%	?	?	-28	-17%	0%[46.1 µM]
CCOc1ccccc1NC(=O)n1ncc2cc(Cl)ccc21	.	-5%[46.1 µM]	.	36	22%	0%[46.1 µM]
COc1cc([C@@H]2C(C(C)=O)=C(O)C(=O)N2c2ccc(Br)cn2)ccc1O	.	-9%	.	.	.	.
CCN1CCN(c2ccc(S(=O)(=O)N3CCCCC3)cc2NC(=O)c2ccc([N+](=O)[O-])s2)CC1	-3%	?	35µM*	-26	-28%	?
COc1ccc2c3c(n(C)c2c1)[C@H](CO)N(C(=O)c1cccc(F)c1)CC31CN(C(=O)c2cccc(F)c2)C1	.	.	.	26	.	.
COc1cccc(CNC(=O)c2cc3oc4ccccc4c3n2C)c1OC	-1%	?	?	-35	-1%	5.6µM*
CCCn1nc([N+](=O)[O-])c(C(C#N)c2nc3ccccc3o2)c(Cl)c1=O (centres undefined)	-24%	?	-7%	-15	0%	?
COc1ccccc1NC(=O)COn1nnc2ccc(S(=O)(=O)N3CCOCC3)cc21	1%	8%[46.1 µM]	?	-63*	-14%	4%
CC1(C)Cc2c(sc3c2C(=O)N(c2ccccc2)C2=NCCN23)CS1	-3%	14%	23%	11	-23%	6%
Cc1ccc(S(=O)(=O)N2CCN(Cc3ccco3)CC2)cc1C	3%	-1%[46.1 µM]	2%	?	-10%	14%[46.1 µM]
COc1ccc(/C=C/C(=O)Nc2ccccc2F)cc1S(=O)(=O)N1CCOCC1	-11%	?	10µM*	-19	25µM*	?
CCOC(=O)c1c(-c2ccc(C)cc2)csc1NC(=O)C1CCCO1 (centres undefined)	-42%	?	11µM*	-18	?	?
CCCCCSc1cc(OC)c(CCNC)cc1OC	-5%	?	?	-24	0%	?
SMILES	SARS PLP yeast	Marburg entry inh	HCV inh	HCMV inh	FMDV antiviral	Lassa entry inh
COc1cc(CCC(=O)OCC(=O)Nc2sccc2C(N)=O)cc(OC)c1OC	-1%	-17%[46.1 µM]	13µM*	-16	18µM*	-30%
CCC(=O)N1N=C(c2ccc(C)cc2)CC1c1ccco1 (centres undefined)	0%	.	-5%	24	9%	.
Cc1ccc(NC(=O)CN(CCc2ccccc2)S(=O)(=O)c2ccccc2)c(C)c1	.	.	.	-12	-7%	-29%[46.1 µM]
COc1ccc(OC)c(CNC(=O)CCCn2ccc3cc(S(=O)(=O)N4CCCC4)ccc32)c1	5%	.	10µM*	-38	?	-30%[46.1 µM]
COc1ccc(NC(=O)[C@H](Cc2c[nH]c3ccccc23)NC(=O)[C@@H]2Cc3ccccc3CN2)cc1	11%	.	?	.	-4%	.
COC(=O)[C@H]1[C@H](CO)[C@H]2Cn3c(cccc3=O)[C@@H]1N2Cc1ccncc1	.	.	.	6	.	.
